Data from PubChem BioAssay (NCI).
Where “and” joins values, the source holds several entries; their conditions need not be identical. Equal values may be shown once. Compounds without any hit were thinned out: in the full panel of roughly 79,000, 15% have a hit. A number with no mark means an inactive call. Calls of active or inactive are those of the source. No stated cut-off is given here; in the data, active means growth inhibition above about 70%; inactive means the rest.

Experiment: NCI Yeast Anticancer Drug Screen. Data for the mec2-1 strain (AID 157)
Conditions: S. cerevisiae mec2-1 strain, stronger effect = higher value
Method: Growth inhibition of yeast strains with defined genetic alterations is measured as a screen for potential anti-cancer activity. Selected strains with alterations in DNA damage repair or cell cycle control were exposed to compounds and growth inhibition was measured relative to vehicle treated controls. The strain used in this assay is mec2-1

[1] = at 5.0 µM (retest, dose inferred, filed as 0.5)
[2] = at 50.0 µM (retest, dose inferred, filed as 5.0)

SMILES	growth inhibition [1]	growth inhibition [2]	growth inhibition (at 50.0 µM)
O=C(O)c1cccc2cccc(-c3c4ccc(=O)c(O)c-4oc4c(O)c(O)ccc34)c12	84% (active)	97% (active)	90% (active)
O=C(NNc1ccccc1)OCc1ccccc1	43%	86% (active)	20.5%
COc1ccc2nc3c4c(nccc4c2c1)-c1ncccc1C3=O	31%	98% (active)	87.5% (active)
COc1ccc2c(c1)C(N)=C(c1ccccc1)C2=O	16%	8%	28.2%
O=C(c1ccccc1)N(CCCl)C(=O)N(CCCl)C(=O)c1ccccc1	68%	52%	48.9%
O=C1C=CC(=O)c2c(O)c(CO)c(CO)c(O)c21	27%	96% (active)	84.4% (active)
Cc1ccc2cccc(OC(=O)Nc3cccc(C(F)(F)F)c3)c2n1	39%	98% (active)	89.9% (active)
CCC(C)C(N)C(=O)NC(CC(N)=O)C(=O)NC(CC(C)C)C(=O)NC(CCCCN)C(=O)NC(C)C(=O)NC(CC(C)C)C(=O)NC(C)C(=O)NC(C)C(=O)NC(CC(C)C)C(=O)NC(C)C(=O)NC(CCCCN)C(=O)NC(CCCCN)C(=O)NC(C(=O)NC(CC(C)C)C(N)=O)C(C)CC (stereo not given)	6%	100% (active)	94.2% (active)
Oc1ccc2ccccc2c1N=Nc1ccccn1	-4%	96% (active)	96.7% (active)
OC(c1cc2ccc(C(F)(F)F)cc2c2cc(C(F)(F)F)ccc12)C1CCCCN1 (stereo not given)	77% (active)	98% (active)	92% (active)
CCCCCCCCCCCCSC(=N)N	21%	99% (active)	99% (active)
O=C1C=CC(=O)N1c1ccccc1	99% (active)	99% (active)	99.7% (active)
COC1OC(COC(C)=O)C(OC(C)=O)C(OC(C)=O)C1NC(=O)N(CCCl)N=O (stereo not given)	–	–	-7.1% and -8.6%
O=C(O)C1=C/C(=C(/c2ccccc2)c2cc(C(=O)O)c(O)c3ccccc23)c2ccccc2C1=O	–	–	-29.1% and -27.1%
C[N+](C)(C)c1ncnc2c1ncn2C1CC(O)C(CO)O1 (stereo not given)	–	–	8.45% and 7%
C[N+](C)(C)CCO	–	–	-22.9% and -8.65%
